Records with an inconclusive call do not appear. The source made the active and inactive calls. Unless noted, the call rests on the fitted dose curve; in most records, active means well fitted curve in the direction sought with a large enough effect in the repeat runs; inconclusive means weak or mixed curves; inactive means no such curve, though single readings can be large; an effect the other way counts as inactive or inconclusive.
Assays:
[1] = qHTS assay to identify small molecule agonists of the peroxisome proliferator-activated receptor delta (PPARd) signaling pathway - cell viability counter screen (AID 743211); further: nearly all actives have a fitted effect of over 55% in size
Summary of the method: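 In the same wells used for beta-lactamase reporter measurement, cytotoxicity is scored by CellTiter-Glo. HEK293H PPARd-bla cells receive compound for 17 h at 37C following a 5 h settling period.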

[2] = target: Peroxisome proliferator-activated receptor delta (Homo sapiens) (UniProt Q03181); test: qHTS assay to identify small molecule agonists of the peroxisome proliferator-activated receptor delta (PPARd) signaling pathway (AID 743212; calls by dose curve)
Sequence of Peroxisome proliferator-activated receptor delta (Homo sapiens) (Q03181 whole entry, looked up): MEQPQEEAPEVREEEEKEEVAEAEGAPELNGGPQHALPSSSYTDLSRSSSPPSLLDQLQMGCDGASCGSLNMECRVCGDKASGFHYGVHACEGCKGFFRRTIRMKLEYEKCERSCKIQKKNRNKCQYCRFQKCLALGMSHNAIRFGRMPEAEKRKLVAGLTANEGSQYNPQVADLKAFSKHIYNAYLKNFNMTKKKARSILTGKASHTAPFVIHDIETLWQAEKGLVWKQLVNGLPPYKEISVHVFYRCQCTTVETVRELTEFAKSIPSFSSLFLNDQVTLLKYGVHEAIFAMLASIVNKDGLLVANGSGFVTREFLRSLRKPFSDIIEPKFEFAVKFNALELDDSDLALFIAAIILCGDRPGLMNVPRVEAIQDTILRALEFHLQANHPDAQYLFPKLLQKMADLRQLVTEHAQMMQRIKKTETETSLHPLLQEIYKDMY
Summary of the method: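 Read-out: beta-lactamase FRET fluorescence after 2 h room-temperature incubation with LiveBLAzer B/G substrate. Cells were HEK293H carrying a UAS-bla reporter for PPARd, treated at 37 C with DMSO-dissolved compounds.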

[3] = qHTS assay to identify small molecule antagonists of the peroxisome proliferator-activated receptor delta (PPARd) signaling pathway - cell viability counter screen (AID 743213); further: nearly all actives have a fitted effect of over 50% in size
Summary of the method: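 Viability counter-screen, qHTS format: PPARd-bla HEK293H, L165041 300 nM final, 17 h compound exposure at 37 C, CellTiter-Glo luminescence after 30 min RT.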

[4] = target: Peroxisome proliferator-activated receptor delta (Homo sapiens) (UniProt Q03181); test: qHTS assay to identify small molecule antagonists of the peroxisome proliferator-activated receptor delta (PPARd) signaling pathway (AID 743215; active means well fitted inhibition curve with a large enough effect in the signal ratio in the repeat runs, not every such curve was filed as active; the % refers to the signal ratio;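 further: cells stimulated with agonist L165041 at 300 nM final during compound exposure; series mostly up to about 62 µM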)
Summary of the method: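 Screen format: qHTS, antagonist mode. HEK293H PPARd-bla cells received compound and 300 nM L165041 (final), 17 h, 37 C. Beta-lactamase detected via FRET substrate fluorescence, 2 h, room temperature.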

[5] = target: Bile acid receptor (Homo sapiens) (UniProt Q96RI1); test: qHTS assay to identify small molecule antagonists of the farnesoid-X-receptor (FXR) signaling pathway (AID 743217; active means well fitted inhibition curve with a large enough effect in the signal ratio in the repeat runs, not every such curve was filed as active; the % refers to the signal ratio)
Sequence of Bile acid receptor (Homo sapiens) (Q96RI1 whole entry, looked up): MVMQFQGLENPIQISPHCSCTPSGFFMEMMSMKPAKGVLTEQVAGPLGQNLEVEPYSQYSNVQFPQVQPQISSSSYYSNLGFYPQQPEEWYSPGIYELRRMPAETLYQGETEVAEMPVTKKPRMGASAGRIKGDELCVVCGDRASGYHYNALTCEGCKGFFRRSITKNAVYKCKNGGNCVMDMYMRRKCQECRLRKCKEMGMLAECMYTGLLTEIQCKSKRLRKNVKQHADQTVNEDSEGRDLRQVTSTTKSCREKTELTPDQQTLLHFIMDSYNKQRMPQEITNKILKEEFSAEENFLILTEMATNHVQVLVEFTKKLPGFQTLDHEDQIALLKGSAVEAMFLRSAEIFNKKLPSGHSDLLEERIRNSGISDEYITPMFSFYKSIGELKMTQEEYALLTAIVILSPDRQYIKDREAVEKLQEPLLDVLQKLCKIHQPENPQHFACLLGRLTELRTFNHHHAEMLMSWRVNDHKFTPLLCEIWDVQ
Summary of the method: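 Quantitative HTS, beta-lactamase reporter format: FXR-UAS-bla HEK 293T cells co-treated 16 h at 37 °C with compounds and 50 uM final chenodeoxycholic acid, then read by B/G FRET fluorescence.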

[6] = qHTS assay to identify small molecule agonists of the farnesoid-X-receptor (FXR) signaling pathway - cell viability counter screen (AID 743218); further: nearly all actives have a fitted effect of over 45% in size
Summary of the method: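 Same-well cytotoxicity check on FXR-UAS-bla HEK 293T cells: 5 h attachment, 16 h compound at 37 C, CellTiter-Glo luminescence read at room temperature after 30 min.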

[7] = target: Bile acid receptor (Homo sapiens) (UniProt Q96RI1); test: qHTS assay to identify small molecule agonists of the farnesoid-X-receptor (FXR) signaling pathway (AID 743220; active means well fitted activation curve with a large enough effect in the signal ratio in the repeat runs, not every such curve was filed as active; the % refers to the signal ratio)
Summary of the method: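 FXR-UAS-bla HEK 293T cells carrying a UAS-driven beta-lactamase reporter were plated for 5 h at 37C/5% CO2, then exposed to DMSO-dissolved Tox21 10K compounds for 16 h at 37C. A LiveBLAzer B/G FRET substrate was loaded for 2 h at room temperature before fluorescence reading.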

[8] = qHTS assay to identify small molecule antagonists of the farnesoid-X-receptor (FXR) signaling pathway - cell viability counter screen (AID 743221; active means well fitted cell-killing curve with a large enough effect in the repeat runs, not every such curve was filed as active; further: nearly all actives have a fitted effect of over 50% in size)
Summary of the method: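 Here viability was scored by luminescence after CellTiter-Glo addition to wells already read for beta-lactamase. Prior treatment: compound plus CDCA (50 uM final), 16 h, 37 C, HEK 293T FXR-bla cells.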

[9] = target: Vitamin D3 receptor (Homo sapiens) (UniProt P11473); test: qHTS assay to identify small molecule agonists of the vitamin D receptor (VDR) signaling pathway (AID 743222; calls by dose curve)
Sequence of Vitamin D3 receptor (Homo sapiens) (P11473 whole entry, looked up): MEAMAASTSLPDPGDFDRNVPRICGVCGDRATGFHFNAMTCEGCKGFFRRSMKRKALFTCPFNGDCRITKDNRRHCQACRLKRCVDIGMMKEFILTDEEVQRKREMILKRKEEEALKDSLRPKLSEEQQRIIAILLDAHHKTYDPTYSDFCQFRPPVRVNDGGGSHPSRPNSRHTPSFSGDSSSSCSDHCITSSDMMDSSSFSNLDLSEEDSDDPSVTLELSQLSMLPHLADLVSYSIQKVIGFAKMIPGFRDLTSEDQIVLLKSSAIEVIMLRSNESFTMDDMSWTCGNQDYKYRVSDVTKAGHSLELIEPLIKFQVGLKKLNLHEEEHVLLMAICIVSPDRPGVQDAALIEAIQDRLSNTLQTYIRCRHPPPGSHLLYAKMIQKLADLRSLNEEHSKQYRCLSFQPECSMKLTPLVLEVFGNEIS
Summary of the method: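 Using LiveBLAzer B/G FRET detection, agonism was scored in VDR-bla cells exposed overnight (16 h, 37C) to DMSO-dissolved compounds; substrate incubation was 2 h at room temperature.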

[10] = target: Vitamin D3 receptor (Homo sapiens) (UniProt P11473); test: qHTS assay to identify small molecule antagonists of the vitamin D receptor (VDR) signaling pathway (AID 743223; active means well fitted inhibition curve with a large enough effect in the signal ratio in the repeat runs, not every such curve was filed as active; the % refers to the signal ratio)
Summary of the method: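 Inhibition of agonist-driven VDR signalling is scored in VDR-bla cells: 3 nM final 1alpha,25-dihydroxyvitamin D3 plus compound, 16 h at 37C, then beta-lactamase detection by FRET substrate fluorescence after 2 h.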

[11] = qHTS assay to identify small molecule agonists of the vitamin D receptor (VDR) signaling pathway - cell viability counter screen (AID 743224); further: series mostly up to about 63 µM; nearly all actives have a fitted effect of over 50% in size
Summary of the method: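 Counter screen for cytotoxicity: VDR-bla cells at 2,000 cells/well, 16 h compound exposure, then CellTiter-Glo luminescence after the beta-lactamase measurement.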

[12] = qHTS assay to identify small molecule antagonists of the vitamin D receptor (VDR) signaling pathway - cell viability counter screen (AID 743225); further: nearly all actives have a fitted effect of over 50% in size
Summary of the method: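 Compounds were pinned onto VDR-bla HEK 293T cells together with 1-alpha,25-dihydroxyvitamin D3 at 3 nM final. After 16 h at 37C and 5% CO2 plus the reporter readout, cell viability was measured by CellTiter-Glo luminescence (30 min, room temperature).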

[13] = qHTS assay to identify small molecule agonists of the NFkB signaling pathway (AID 1159509; active means well fitted curve in the direction sought with a large enough effect in the signal ratio in the repeat runs, not every such curve was filed as active; the % refers to the signal ratio; further: series mostly up to about 61 µM)
Summary of the method: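 Readout: FRET fluorescence, 405 nm excitation, 460/530 nm emission; beta-lactamase expression disrupts FRET. Cells: ME-180 stably carrying NF-kB-driven bla reporter. Compound exposure 5 hr, 37 C, 5% CO2.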

[14] = qHTS assay to identify small molecule agonists of the NFkB signaling pathway - cell viability counter screen (AID 1159515; calls by dose curve; further: series mostly up to about 61 µM; nearly all actives have a fitted effect of over 55% in size)
Summary of the method: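 Counter screen run alongside the NFkB-bla agonist assay: ME-180 reporter cells exposed to compounds for 5 hr, then lysed with CellTiter-Glo in the same wells. Luminescence, read after 30 min, reflects viable cells.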

[15] = qHTS assay to identify small molecule agonists of the endoplasmic reticulum stress response signaling pathway (AID 1159516; active means well fitted activation curve with a large enough effect in the signal ratio in the repeat runs, not every such curve was filed as active; the % refers to the signal ratio)
Summary of the method: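 For this screen, HeLa cells stably carrying beta-lactamase under the ER stress response element received test compounds, positive controls or DMSO for 5 hr at 37 C; B/G FRET substrate was then added and dual-wavelength emission recorded.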

[16] = qHTS assay to identify small molecule agonists of the endoplasmic reticulum stress response signaling pathway - cell viability counter screen (AID 1159517; calls by dose curve)
Summary of the method: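 Steps: seed 1,500 ESRE-bla HeLa cells per well; incubate overnight at 37 C, 5% CO2; add compounds in DMSO for 5 hr; run FRET substrate 2 hr RT; add CellTiter-Glo, wait 30 min, read luminescence.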

[17] = target: Nuclear receptor ROR-gamma (Homo sapiens) (UniProt P51449); test: qHTS assay to identify small molecule antagonists of the retinoid-related orphan receptor gamma (ROR-gamma) signaling pathway (AID 1159521)
Summary of the method: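 Test compounds were applied to Tet-on RORγ CHO cells 2 h ahead of doxycycline hyclate (1 uM final). Luciferase reporter activity was quantified by luminescence after 16 h at 37 C and 5% CO2.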

[18] = qHTS assay to identify small molecule agonists of the AP-1 signaling pathway - cell viability counter screen (AID 1159525; calls by dose curve; further: nearly all actives have a fitted effect of over 55% in size)
Summary of the method: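 Same-well cytotoxicity counter screen of the Tox21 10K library in ME-180 cells. The readout is ATP-dependent luminescence after 5 h compound treatment. Data are normalised to DMSO and tetra n-octyl ammonium bromide controls.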

[19] = qHTS assay to identify small molecule agonists of the AP-1 signaling pathway (AID 1159526; calls by dose curve)
[20] = qHTS assay to identify small molecule antagonists of the retinoid-related orphan receptor gamma (ROR-gamma) signaling pathway - cell viability counter screen (AID 1159520); further: nearly all actives have a fitted effect of over 50% in size
Summary of the method: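 Tet-on ROR gamma CHO cells were given compounds for 2 hr, then doxycycline hyclate at 1 uM final, and incubated 16 hr at 37 C. Viability was measured as ATP content by CellTiter-Glo luminescence.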

Measured: Potency

Cc1cc(Cl)ccc1O
not listed: [20]
inactive: all other assays above

CC1OC(C)OC(C)O1 (centres undefined)
not listed: [9] | [10] | [20]
inactive: all other assays above

CNC(=O)Oc1ccccc1OC(C)C
not listed: [5] | [7]
inactive: all other assays above

CC(C)(C)OOC(=O)c1ccccc1
not listed: [5] | [7]
inactive: all other assays above

COC(=O)NS(=O)(=O)c1ccc(N)cc1
not listed: [5] | [7] | [20]
inactive: all other assays above

CCCN(CCC)N=O
not listed: [5] | [7]
inactive: all other assays above

c1cc2c3c(cccc3c1)CC2
not listed: [5] | [7] | [9] | [10]
inactive: all other assays above

C#CCN(C)[C@H](C)Cc1ccccc1
not listed: [5] | [7] | [17] | [18]
inactive: all other assays above
